# The campaign covered roughly 16,000 compounds. About 2,600 (16%) were called active. Roughly 20% stayed inconclusive and do not appear here. Calls follow the shape of the dose curve; as a rule, active = well fitted curve in the direction sought with a large enough effect; inconclusive = small, poorly fitted or top-dose-only effect, or effect the other way; inactive = no such curve, though single readings can be large or run the other way. A selection follows.
# Target: Cytochrome P450 2D6 (Homo sapiens) (UniProt P10635)
# Sequence (P10635 whole entry, looked up): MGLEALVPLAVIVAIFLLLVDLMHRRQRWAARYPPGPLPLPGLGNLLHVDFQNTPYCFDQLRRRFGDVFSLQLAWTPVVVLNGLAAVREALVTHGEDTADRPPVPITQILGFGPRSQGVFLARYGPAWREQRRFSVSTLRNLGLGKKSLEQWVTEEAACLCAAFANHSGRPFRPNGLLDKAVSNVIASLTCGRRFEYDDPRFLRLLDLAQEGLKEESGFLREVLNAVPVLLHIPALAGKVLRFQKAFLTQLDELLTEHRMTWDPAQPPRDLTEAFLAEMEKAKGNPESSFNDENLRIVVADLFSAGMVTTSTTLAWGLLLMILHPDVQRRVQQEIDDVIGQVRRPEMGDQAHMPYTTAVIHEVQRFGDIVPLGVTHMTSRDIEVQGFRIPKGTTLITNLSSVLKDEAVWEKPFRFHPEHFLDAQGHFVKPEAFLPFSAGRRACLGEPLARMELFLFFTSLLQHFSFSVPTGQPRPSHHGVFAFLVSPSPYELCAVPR
# Assay: Cytochrome panel assay with activity outcomes
# Details: recombinant CYP, pro-luciferin dealkylation, luminescence, p450-cyp2d6; series mostly up to 57.1 µM
# % is scaled to controls: 0 for no effect and ±100 for the full control effect.
SMILES,AC50,"activity, negative = inhibition"
CCOC(=O)c1ccccc1NC(=O)/C(C)=C/C(=O)O,inactive,
COc1ccccc1CNc1cc(-c2ccoc2)ncn1,15.8 µM (active),
Cc1cc(C)c(-c2cc([C@H](C)O/N=C\[C@@H](C)[C@H](OCc3ccccc3)C(C)C)on2)c(C)c1,,-7.16% [at 11.4 µM] (inactive)
O=C(Nc1ccccc1)N1CCCC2(CCN(C(=O)c3ccco3)CC2)C1,inactive,
COc1ccccc1CN1CC[C@@]2(CCCN(C(C)=O)C2)C1,3.16 µM (active),
Cc1cc(NC(=S)Nc2ccccc2)ccc1Br,2 µM (active),
CCOC(=O)c1cnn(-c2nc(-c3cccc(F)c3)cs2)c1C(F)(F)F,inactive,
CCCc1nnc(SCC(=O)O)n1/N=C/c1ccc2c(c1)OCO2,inactive,
Cc1ccccc1-c1nc(CS(=O)CC(=O)NCCN2CCN(Cc3ccccc3)CC2)c(C)o1 (stereo not given),14.1 µM (active),
COC(=O)c1[nH]c(C)c(/C(O)=C2\C(=O)C(=O)N(CCN(C)C)C2c2cccs2)c1C (stereo not given),inactive,
Cc1noc(NS(=O)(=O)c2ccc(N)cc2)c1C,inactive,
Nc1ccc(N(c2ccccc2)c2ccc(N)cc2)cc1,14.1 µM (active),
COC(=O)CC[C@@H](C)[C@H]1CC[C@H]2[C@H]3CC[C@H]4C[C@@H]5CC[C@@]4(C)C3(O5)[C@@H](Br)[C@@H](Br)[C@@]12C,,-11.7% [at 11.4 µM] (inactive)
CCc1ccccc1OC[C@@H](O)CN[C@H]1CCCc2ccccc21,inactive,
CC[n+]1c(/C=C/Nc2ccccc2)oc2ccccc21,1.41 µM (active),
O=C1CSC(c2ccccn2)N1c1ccc(Cl)c(Cl)c1 (stereo not given),inactive,
Cc1cccc(C)c1OC[C@@H](N)C(C)C,15.8 µM (active),
Cc1ccc(C)c(CN2C(=O)C3CCCN3c3ccc(S(=O)(=O)N4CCOCC4)cc32)c1 (stereo not given),inactive,
C[C@@H](c1ccccc1)N1C(=O)[C@@H]2[C@H]3C(=CC[C@H]2C1=O)C(=O)[C@H]1O[C@H]1[C@H]3O,,5.61% [at 11.4 µM] (inactive)
CC(C)(C)NC[C@H](O)c1cc(O)cc(O)c1,inactive,
CC(C)c1ccc(NC(=O)N(CCc2nc3ccccc3[nH]2)C2CCCC2)cc1,2.51 µM (active),
O=C(NCCN1CCN(C(=O)c2cc3ccccc3oc2=O)CC1)c1cc2ccccc2oc1=O,inactive,
O=C(c1cnccn1)N1CCC2(CC1)CCN(c1ccccn1)CC2,inactive,
COc1ccc(-c2ccc(=N)n(CCCC(=O)O)n2)cc1,3.98 µM (active),
CCOc1nc(N2CCCCC2)nc(-n2cc(-c3ccccc3)nn2)n1,inactive,

SMILES,AC50,"activity, negative = inhibition"
Cc1cc(NC(=O)CSc2nc3ccccc3c(=O)n2CCCC(=O)NCc2ccco2)n[nH]1,15.8 µM (active),
CC(C)n1cc(/C=C2/SC(=O)N(CC(=O)Nc3ccc4c(c3)OCO4)C2=O)c2ccccc21,inactive,
CCOC(=O)c1cc2c(=O)n3ccccc3nc2n(CCCOC)c1=NC(C)=O,inactive,
Oc1ccc(Cl)cc1Cc1cc(Cl)cc(Cc2cc(Cl)ccc2O)c1O,,-10.5% [at 11.4 µM] (inactive)
COc1ccc2c(c1)OC1=C(C(=O)CCC1)C2C1=C(O)CCCC1=O (stereo not given),inactive,
Cc1nc(-n2[nH]c3c(c2=O)CCCC3)[nH]c(=O)c1Cc1ccccc1,inactive,
O=C(Cn1cnc2c(oc3ccccc32)c1=O)NCc1ccco1,inactive,
CCc1ccc(OCC(=O)OC2CCS(=O)(=O)C2)cc1 (stereo not given),inactive,
C=CCn1c(C(C)NC(=O)c2ccccc2)n[nH]c1=S (stereo not given),inactive,
Clc1ccc(CCNc2nc3ccccc3s2)cc1,3.55 µM (active),
COc1ccc(/C=C/C(=O)Nc2ccccc2C(=O)N2CCCC2)cc1,inactive,
COc1ccccc1NC(=O)c1ccc(-n2cccn2)nc1,7.94 µM (active),
OCCNc1nc2ccccc2[nH]1,inactive,
CCN1C(=O)C=CC1=O,inactive,
C=C(C)C(=O)N1CC2(CC(c3cccc(NC(=O)c4ccccc4)c3)=NO2)C[C@@H]1C(N)=O (stereo not given in full),inactive,
O=C1CCCc2ccccc2N1Cc1ccccc1Cl,inactive,
Cc1cc(C(F)(F)F)n2nc(-c3cnn(C)c3C(F)(F)F)cc2n1,inactive,
CCOc1ccccc1Nc1ccc(N)cc1S(=O)(=O)O,,0.246% [at 11.4 µM] (inactive)
COC(=O)C1C(=O)C2=C(CC1C)NC(=O)CC2c1cccc(C)c1 (stereo not given),inactive,
O=C(Nc1ccc(Nc2ccc3c(c2)C(=O)c2ccccc2C3=O)c2c1C(=O)c1ccccc1C2=O)c1ccccc1,,-5.75% [at 11.4 µM] (inactive)
CC(C)CN(CC#N)CC(C)C,,1.21% [at 11.4 µM] (inactive)
Clc1ccc2c(NCCNc3ccnc4cc(Cl)ccc34)ccnc2c1,,-10.3% [at 11.4 µM] (inactive)
O=C(c1ccco1)N1CCC2(CCCN(Cc3ccccc3)C2)CC1,inactive,
N#Cc1cc2[nH]c(=O)c(=O)[nH]c2cc1[N+](=O)[O-],inactive,
CCC(=O)N[C@@H]1Cc2ccccc2[C@@H](c2ccccc2)C1,inactive,

SMILES,AC50,"activity, negative = inhibition"
O=C(C[C@@H]1C=Cc2ccccc2N1C(=O)c1ccccc1)c1ccccc1,,-16.3% [at 11.4 µM] (inactive)
CN1CCN(CCCNC(=O)c2ccc(CSCc3cccc(Cl)c3)o2)CC1,10 µM (active),
Cc1cc(NCCO)c2ccccc2n1,inactive,
Cc1ccc(C(=O)c2c[nH]c(C(=O)NCCCN3CCOCC3)c2)cc1,inactive,
FC(F)(F)c1ccccc1-c1cncnc1NCc1cccs1,15.8 µM (active),
CC(C)(C)OC(=O)N1CCCC1C(=O)NCCc1ccccc1 (stereo not given),inactive,
N#CCCn1c(=O)cnc2cnc(N3CCOCC3)nc21,inactive,
CC(C)C(=O)NCCn1ccc2ccccc21,inactive,
CN1C(=O)C[C@H](c2ccccc2)C1=O,inactive,
C[C@@H]1CCN=C(N)S1,inactive,
O=C1C=C(NCC2CCCO2)C2(CCCCC2)O1 (stereo not given),inactive,
NC(=S)c1ccc[n+]([C@@H]2O[C@@H](COP(=O)([O-])OP(=O)(O)OC[C@@H]3O[C@@H](n4cnc5c(N)ncnc54)[C@@H](OP(=O)(O)O)[C@H]3O)[C@@H](O)[C@H]2O)c1,inactive,
CCOc1ccc(-n2c(SCC(=O)Nc3ccccc3C)n[nH]c2=O)cc1,inactive,
Cc1nn(CC(=O)NCc2ccccc2)c(C)c1[N+](=O)[O-],inactive,
Cc1ccc(-n2[nH]c(C)c(C=Nc3ccc4[nH]c(=O)[nH]c4c3)c2=O)cc1C,inactive,
CCc1nc(N[C@H](C(=O)O)C(C)CC)c2oc3ccccc3c2n1 (stereo not given in full),inactive,
O=C(NCc1cccnc1)C1COc2ccccc2O1 (stereo not given),inactive,
CCOC(=O)N1CCN(C(=O)c2ccc(Cl)c(S(=O)(=O)N3CCOCC3)c2)CC1,inactive,
CC(C)N1CCN(c2ccc(OC[C@@H]3CO[C@@](Cn4cncn4)(c4ccc(Cl)cc4Cl)O3)cc2)CC1,,-9.52% [at 25.6 µM] (inactive)
CCOC(=O)CC(NC(=O)c1ccco1)c1ccc(OC)cc1 (stereo not given),inactive,
CC1(C)c2ssc(=S)c2-c2ccccc2N1C(=O)CSC1=NCCS1,inactive,
CC(=O)c1c(C)[nH]c(C(=O)COc2ccc(C#N)cc2)c1C,inactive,
CC(=O)c1nnn(-c2nc(N)nc(N(c3ccccc3)c3ccccc3)n2)c1C,inactive,
CCN(CC)C(=O)CSc1nnc(-c2cc3ccccc3cc2O)n1CC,inactive,
CCCc1cc(=O)[nH]c(=S)[nH]1,,8.48% [at 25.6 µM] (inactive)

SMILES,AC50,"activity, negative = inhibition"
O=C1CC(c2cccs2)c2cc3c(cc2N1)OCO3 (stereo not given),8.91 µM (active),
Cn1cc(C(=O)OCC2CCN(CCNS(C)(=O)=O)CC2)c2ccccc21,inactive,
O=C(c1c[nH]c(=O)n(-c2ccccc2)c1=O)N1CCc2ccccc21,inactive,
CSc1nc2ccccc2cc1/C=C(\C#N)c1ccccc1,inactive,
Cc1ccc(NC(=O)C2CCN(S(C)(=O)=O)CC2)cc1,inactive,
O=c1c(-c2ccc(F)cc2)nc2cncnc2n1C1CC1,inactive,
C/C(=N\NC(N)=S)c1ccc[nH]1,,7.95% [at 11.4 µM] (inactive)
Cc1cc(N)c2ccccc2[n+]1CCCCCCCCCCCCCC[n+]1c(C)cc(N)c2ccccc21,7.94 µM (active),
O=C(CCc1ccccc1)NCc1cccnc1,inactive,
CCC(=O)N[C@@H]1CCc2cccc(OC)c2C1,inactive,
O=C(NC1CCCC1)C(c1ccsc1)N(Cc1ccccc1)C(=O)Cc1cccs1 (stereo not given),12.6 µM (active),
CS(=O)(=O)N1CCC2(CCN(c3ccccc3)CC2)CC1,inactive,
CC(C)NC(=O)N1CC[C@@]2(CCCN(C(=O)c3cccn3C)C2)C1,inactive,
C#CCN(C)Cc1ccccc1,inactive,
CCC(=O)N1CCN(C(=O)c2ccccc2)CC1,inactive,
CCC(Sc1nc2n[nH]c(C)c2c(=N)n1-c1cccc(Cl)c1)C(=O)NCCOC (stereo not given),inactive,
COC(=O)c1ccc(C(NC(=O)c2ccccc2)[C@]2(C)C[C@H]2C2CCCCC2)cc1 (stereo not given in full),inactive,
Cc1nc2cnc(Nc3ccccc3)nc2n(Cc2cccs2)c1=O,inactive,
CCN(C(=O)c1cnc(N2CCN(c3ncccn3)CC2)c2ccccc12)c1cccc(Cl)c1,10 µM (active),
O=C(N/N=C\c1cn(-c2ccccc2)nc1-c1ccccc1)c1ccc(Br)o1,inactive,
CCc1c(O)nc2sc3ccccc3n2c1=O,inactive,
CCOC(=O)c1c(C)oc2c1cc(O)c1ccccc12,inactive,
COC(=O)c1ccc(NC(C)=O)o1,inactive,
CC(C)OC(=O)CSc1nc(-c2ccc(F)cc2)nc2ccc(F)cc12,inactive,
O=C1[C@H]2[C@H]3[C@H](O)[C@H](O)C/C(=N/OC[C@@H](O)COCc4ccco4)[C@H]3CC[C@@H]2C(=O)N1Cc1ccc2c(c1)OCO2,,3.67% [at 11.4 µM] (inactive)
